# Experimental data: PubChem BioAssay AID1159580 (chemical genetic matrix, 2015)
# The whole screen tested about 5,500 compounds, of which about 2,000 (36%) were called active. Roughly 18% stayed inconclusive and do not appear here. The list shows a part of the results. Unmarked numbers belong to inactive results. No stated cut-off is given here; in the data, active means normalized growth mostly below about 0.91 (no sharp cut-off); inconclusive means no clear call, values can overlap the other calls; inactive means mostly above about 0.92.
# Test: chemical genetic growth profiling, strain panel (AID 1159580);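 further: tested at 20 µM; growth read once vehicle control cultures reached saturation at 30 °C; 1 = growth at the plate median or of vehicle wells; lower values mean less growth of the strain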
# Conditions: S. cerevisiae deletion strains, growth OD
# [1] = locus YAR019C, strain CDC15, hits give low values
# [2] = locus YBL105C, strain PKC1, hits give low values
# [3] = locus YBR135W, strain CKS1, hits give low values
# [4] = locus YBR136W, strain MEC1, hits give low values
# [5] = locus YBR160W, strain CDC28, hits give low values
# [6] = locus YDL017W, strain CDC7, hits give low values
# [7] = locus YDL028C, strain MPS1, hits give low values
# [8] = locus YDL101C, strain DUN1, hits give low values
# [9] = locus YDL108W, strain KIN28, hits give low values
# [10] = locus YDL132W, strain cdc53, hits give low values
# [11] = locus YDL214C, strain PRR2, hits give low values
# [12] = locus YDR052C, strain DBF4, hits give low values
# [13] = locus YDR226W, strain ADK1, hits give low values
# [14] = locus YDR477W, strain SNF1, hits give low values
# [15] = locus YER123W, strain YCK3, hits give low values
# [16] = locus YER133W, strain GLC7, hits give low values
# [17] = locus YFL009W, strain cdc4, hits give low values
# [18] = locus YFL029C, strain CAK1, hits give low values
# [19] = locus YFR003C, strain YPI1, hits give low values
# [20] = locus YFR019W, strain FAB1, hits give low values
# [21] = locus YFR028C, strain CDC14, hits give low values
# [22] = locus YGR040W, strain KSS1, hits give low values
# [23] = locus YGR052W, strain FMP48, hits give low values
# [24] = locus YGR092W, strain DBF2, hits give low values
# [25] = locus YHR030C, strain SLT2, hits give low values
# [26] = locus YHR079C, strain IRE1, hits give low values
# [27] = locus YHR082C, strain KSP1, hits give low values
# [28] = locus YHR205W, strain SCH9, hits give low values
# [29] = locus YIL147C, strain SLN1, hits give low values
# [30] = locus YJL095W, strain BCK1, hits give low values
# [31] = locus YJL128C, strain PBS2, hits give low values
# [32] = locus YJL157C, strain FAR1, hits give low values
# [33] = locus YJR016C, strain ILV3, hits give low values
# [34] = locus YJR066W, strain TOR1 (second series), hits give low values
# [35] = locus YJR066W, strain TOR1, hits give low values
# [36] = locus YKL048C, strain ELM1, hits give low values
# [37] = locus YKL067W, strain YNK1, hits give low values
# [38] = locus YKL101W, strain HSL1, hits give low values
# [39] = locus YKL193C, strain SDS22, hits give low values
# [40] = locus YKL203C, strain TOR2, hits give low values
# [41] = locus YLR113W, strain HOG1, hits give low values
# [42] = locus YLR133W, strain CKI1, hits give low values
# [43] = locus YLR403W, strain SFP1, hits give low values
# [44] = locus YML070W, strain DAK1, hits give low values
# [45] = locus YMR001C, strain CDC5, hits give low values
# [46] = locus YMR205C, strain PFK2 (second series), hits give low values
# [47] = locus YMR277W, strain FCP1, hits give low values
# [48] = locus YNL006W, strain LST8, hits give low values
# [49] = locus YNL020C, strain ARK1, hits give low values
# [50] = locus YNL161W, strain CBK1, hits give low values
# [51] = locus YNL183C, strain NPR1, hits give low values
# [52] = locus YNL207W, strain RIO2, hits give low values
# [53] = locus YNL222W, strain SSU72, hits give low values
# [54] = locus YNL307C, strain MCK1 (second series), hits give low values
# [55] = locus YOL078W, strain AVO1, hits give low values
# [56] = locus YOL136C, strain PFK27, hits give low values
# [57] = locus YOR061W, strain CKA2, hits give low values
# [58] = locus YOR119C, strain RIO1, hits give low values
# [59] = locus YOR231W, strain MKK1, hits give low values
# [60] = locus YOR329C, strain SCD5, hits give low values
# [61] = locus YPL031C, strain PHO85, hits give low values
# [62] = locus YPL153C, strain RAD53, hits give low values
# [63] = locus YPL204W, strain HRR25, hits give low values
# [64] = locus YPL209C, strain IPL1, hits give low values
# [65] = locus YPL256C, strain CLN2, hits give low values
# [66] = locus YPR025C, strain CCL1, hits give low values
# [67] = locus YPR106W, strain ISR1, hits give low values
# [68] = locus YPR111W, strain DBF20, hits give low values
# [69] = strain NNK1, hits give low values
# [70] = strain TSCII, hits give low values
structure (smiles),measurement,setting,value
CC(=O)c1ccc(Cl)c(N=Cc2cc(Br)cc(Br)c2O)c1,normalized growth,[1],0.107 (active)
same,normalized growth,[2],0.0938 (active)
same,normalized growth,[3],0.0994 (active)
same,normalized growth,[4],0.112 (active)
same,normalized growth,[5],0.127 (active)
same,normalized growth,[6],0.104 (active)
same,normalized growth,[7],0.12 (active)
same,normalized growth,[8],0.118 (active)
same,normalized growth,[9],0.127 (active)
same,normalized growth,[10],0.402 (active)
same,normalized growth,[11],0.106 (active)
same,normalized growth,[12],0.303 (active)
same,normalized growth,"locus YDR054C, strain cdc34, hits give low values",0.166 (active)
same,normalized growth,[13],0.621 (active)
same,normalized growth,[14],0.109 (active)
same,normalized growth,[15],0.115 (active)
same,normalized growth,[16],0.105 (active)
same,normalized growth,[17],0.0929 (active)
same,normalized growth,[18],0.0974 (active)
same,normalized growth,[19],0.0995 (active)
same,normalized growth,[20],0.0995 (active)
same,normalized growth,[21],0.102 (active)
same,normalized growth,[22],0.103 (active)
same,normalized growth,[23],0.128 (active)
same,normalized growth,[24],0.102 (active)
same,normalized growth,[25],0.141 (active)
same,normalized growth,[26],0.124 (active)
same,normalized growth,[27],0.134 (active)
same,normalized growth,[28],0.00344 (active)
same,normalized growth,[29],0.104 (active)
same,normalized growth,[30],0.141 (active)
same,normalized growth,[31],0.0977 (active)
same,normalized growth,[32],0.0879 (active)
same,normalized growth,[33],0.0892 (active)
same,normalized growth,[34],0.091 (active)
same,normalized growth,[35],0.12 (active)
same,normalized growth,[36],0.114 (active)
same,normalized growth,[37],0.0955 (active)
same,normalized growth,[38],0.112 (active)
same,normalized growth,[39],0.0908 (active)
same,normalized growth,[40],0.113 (active)
same,normalized growth,[41],0.161 (active)
same,normalized growth,[42],0.0941 (active)
same,normalized growth,[43],-0.00302 (active)
same,normalized growth,[44],0.099 (active)
same,normalized growth,[45],0.0969 (active)
same,normalized growth,[46],0.0844 (active)
same,normalized growth,[47],0.0941 (active)
same,normalized growth,[48],0.0893 (active)
same,normalized growth,[49],0.103 (active)
same,normalized growth,[50],0.0859 (active)
same,normalized growth,[51],0.119 (active)
same,normalized growth,[52],0.0975 (active)
same,normalized growth,[53],0.0926 (active)
same,normalized growth,[54],0.103 (active)
same,normalized growth,[55],0.0827 (active)
same,normalized growth,[56],0.102 (active)
same,normalized growth,[57],0.0946 (active)
same,normalized growth,[58],0.102 (active)
same,normalized growth,[59],0.119 (active)
same,normalized growth,[60],0.0861 (active)
same,normalized growth,[61],0.105 (active)
same,normalized growth,[62],0.0925 (active)
same,normalized growth,[63],0.0963 (active)
same,normalized growth,[64],0.0856 (active)
same,normalized growth,[65],0.144 (active)
same,normalized growth,[66],0.0958 (active)
same,normalized growth,[67],0.0925 (active)
same,normalized growth,[68],0.106 (active)
same,normalized growth,[69],0.102 (active)
same,normalized growth,[70],0.102 (active)
CC(=O)c1ccc(Cl)c(N=Cc2cc(Cl)cc(Cl)c2O)c1,normalized growth,[1],0.94
same,normalized growth,[2],0.948
same,normalized growth,[3],0.953
same,normalized growth,[4],0.941
same,normalized growth,[5],0.937
same,normalized growth,[6],0.944
same,normalized growth,[7],0.91
same,normalized growth,[8],0.932
same,normalized growth,[9],0.935
same,normalized growth,[10],0.958
same,normalized growth,[11],0.303 (active)
same,normalized growth,[12],0.963
same,normalized growth,[13],0.948
same,normalized growth,[14],0.289 (active)
same,normalized growth,[15],0.151 (active)
same,normalized growth,[16],0.354 (active)
same,normalized growth,[17],0.928
same,normalized growth,[18],0.934
same,normalized growth,[19],0.933
same,normalized growth,[20],0.222 (active)
same,normalized growth,[21],0.939
same,normalized growth,[22],0.339 (active)
same,normalized growth,[23],0.253 (active)
same,normalized growth,[24],0.139 (active)
same,normalized growth,[25],0.159 (active)
same,normalized growth,[26],0.148 (active)
same,normalized growth,[27],0.227 (active)
same,normalized growth,[28],0.199 (active)
same,normalized growth,[29],0.926
same,normalized growth,[30],0.139 (active)
same,normalized growth,[31],0.9
same,normalized growth,[32],0.23 (active)
same,normalized growth,[33],0.967
same,normalized growth,[34],0.341 (active)
same,normalized growth,[35],0.175 (active)
same,normalized growth,[36],0.441 (active)
same,normalized growth,[37],0.227 (active)
same,normalized growth,[38],0.308 (active)
same,normalized growth,[39],0.941
same,normalized growth,[40],0.399 (active)
same,normalized growth,[41],0.192 (active)
same,normalized growth,[42],0.274 (active)
same,normalized growth,[43],0.186 (active)
same,normalized growth,[44],0.184 (active)
same,normalized growth,[45],0.936
same,normalized growth,[46],0.304 (active)
same,normalized growth,[47],0.92
same,normalized growth,[48],0.947
same,normalized growth,[49],0.247 (active)
same,normalized growth,[50],0.955
same,normalized growth,[51],0.246 (active)
same,normalized growth,[52],0.947
same,normalized growth,[53],0.923
same,normalized growth,[54],0.209 (active)
same,normalized growth,[55],0.926
same,normalized growth,[56],0.197 (active)
same,normalized growth,[57],0.198 (active)
same,normalized growth,[58],0.32 (active)
same,normalized growth,[59],0.123 (active)
same,normalized growth,[60],0.953
same,normalized growth,[61],0.269 (active)
same,normalized growth,[62],0.197 (active)
same,normalized growth,[63],0.247 (active)
same,normalized growth,[64],0.95
same,normalized growth,[65],0.197 (active)
same,normalized growth,[66],0.959
same,normalized growth,[67],0.952
same,normalized growth,[68],0.931
same,normalized growth,[69],0.948
same,normalized growth,[70],0.905
